# Test results as given in the supplement of paper PMC6555819.
# Tests used:
# Assay in all cases: PBM binding z-score (relative to random genomic background probes); higher = stronger binding; sequences stand for … in GC…GCGATTGACAGCGTAGAATGAAGG
# [1] = system: FXR:RXRa (NR concentration 270 nM, RXRa partner concentration 90 nM)
# Outline: (§1)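 Antibodies against each partner of ligand-free nuclear receptor dimers (one per run) detected binding on custom Agilent 4×180K protein-binding microarrays after 1 h incubation. The double-stranded probes had 34-nt variable regions carrying direct-repeat seeds, single-nucleotide variants, half-site ablations and random human genomic background sequences. Binding z-scores, from regression-normalized fluorescence, use the random background probes as reference.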
# [2] = system: LXRa:RXRa (NR concentration 270 nM, RXRa partner concentration 90 nM)
# Outline: as §1
# [3] = system: LXRa homodimer (NR concentration 270 nM)
# Outline: as §1
# [4] = system: LXRb:RXRa (NR concentration 270 nM, RXRa partner concentration 90 nM)
# Outline: as §1
# [5] = system: LXRb homodimer (NR concentration 270 nM)
# Outline: as §1
# [6] = system: PPARa:RXRa (NR concentration 270 nM, RXRa partner concentration 90 nM)
# Outline: as §1
# [7] = system: PPARg:RXRa (NR concentration 180 nM, RXRa partner concentration 90 nM)
# Outline: as §1
# [8] = system: PPARg:RXRa 270nM:90nM, anti-RXR (NR concentration 270 nM, RXRa partner concentration 90 nM)
# Outline: as §1
# [9] = system: PPARg:RXRa 30nM:10nM, anti-RXR (NR concentration 30 nM, RXRa partner concentration 10 nM)
# Outline: as §1
# [10] = system: PPARg:RXRa 90nM:30nM, anti-RXR (NR concentration 90 nM, RXRa partner concentration 30 nM)
# Outline: as §1
# [11] = system: PPARg:RXRa DBDmut IVT, anti-RXR (DBD mutation: RXRa K156A/R161A, NR concentration 270 nM, RXRa partner concentration 90 nM)
# Outline: as §1
# [12] = system: PPARg:RXRa IVT, anti-PPARg (NR concentration 270 nM, RXRa partner concentration 90 nM)
# Outline: as §1
# [13] = system: PPARg DBDmut:RXRa IVT, anti-PPARg (DBD mutation: PPARg1 K132A/R137A, NR concentration 270 nM, RXRa partner concentration 90 nM)
# Outline: as §1
# [14] = system: PPARg DBDmut IVT, anti-PPARg (DBD mutation: PPARg1 K132A/R137A, NR concentration 270 nM)
# Outline: as §1
# [15] = system: PPARg homodimer (NR concentration 180 nM)
# Outline: as §1
# [16] = system: PXR:RXRa (NR concentration 270 nM, RXRa partner concentration 90 nM)
# Outline: as §1
# [17] = system: PXR homodimer (NR concentration 270 nM)
# Outline: as §1
# [18] = system: RARa:RXR (NR concentration 270 nM, RXRa partner concentration 90 nM)
# Outline: as §1
# [19] = system: RARa homodimer (NR concentration 270 nM)
# Outline: as §1
# [20] = system: RARb:RXRa (NR concentration 270 nM, RXRa partner concentration 90 nM)
# Outline: as §1
Sequence,PBM binding z-score [1],PBM binding z-score [2],PBM binding z-score [3],PBM binding z-score [4],PBM binding z-score [5],PBM binding z-score [6],PBM binding z-score [7],PBM binding z-score [8],PBM binding z-score [9],PBM binding z-score [10],PBM binding z-score [11],PBM binding z-score [12],PBM binding z-score [13],PBM binding z-score [14],PBM binding z-score [15],PBM binding z-score [16],PBM binding z-score [17],PBM binding z-score [18],PBM binding z-score [19],PBM binding z-score [20]
TCGAGTAGGTGAGTCGGGGCATTCAGCCAACATA,-0.0608,-0.132,-0.66,0.164,-0.758,0.821,0.173,0.652,0.673,0.803,3.41,2.92,-0.294,-0.634,-0.137,-0.178,-0.0256,-0.138,-0.397,0.298
ATCTCTAGGTAAGACCCAGTTCAGTGAAGAACGC,0.43,0.778,0.612,0.599,0.872,0.54,0.457,0.208,0.196,0.526,2.24,1.79,0.676,0.699,0.695,0.9,1.45,0.59,0.821,0.371
CGTCAAAGTTCAAAGTAACGTAACAGAAAGCAGC,6.87,6.57,4.32,4.01,2.75,4.91,4.43,5.36,2.18,4.17,0.465,1.58,1.23,1.35,3.3,4.68,3.73,3.43,1.73,4.9
TCTCGGAGGACACGAACGTCAGAGCTTTCCAGAG,0.0459,0.0114,-0.625,-0.532,-1.31,0.0688,0.0947,0.795,1.95,1.18,0.985,-0.0503,-0.617,-1.23,-1.43,-0.256,-0.522,-0.0977,-1.21,1.35
AGAACGAGGGCACGCTGAGATGATAGCAGAGTAG,0.695,0.423,-0.425,0.0557,-0.697,2.1,2.33,1.98,0.819,1.41,4.28,3.41,0.615,0.133,0.5,0.342,-0.229,0.762,-0.576,2.5
CAAACTAGGTCATAGAGGTCAAAGTCCGTGCGTA,7.25,6.71,8.36,6.15,2.33,6.49,9.13,7.74,6.17,7.92,8.2,8.54,1.02,1.45,5.21,6.75,12.4,6.77,2.28,5.12
ACTATTTGGTCAGCTGAGGTCACACACAATTCGG,3.54,3.48,2.98,3.81,1.88,3.9,1.86,2.4,0.852,1.66,1.59,2.69,1.5,1.46,2.9,5.26,1.97,4.3,1.66,3.65
TCTATTAGATGATTAGGGCAACCGAAACAGCGGA,0.507,0.432,0.054,0.49,0.329,0.871,0.674,1.88,3.31,2.68,2.02,1.09,0.897,0.561,0.156,0.4,-0.123,0.416,0.326,0.703
AGCATGAGGTTACCAAAGATCAGGGAAACGCTTG,1.94,6.48,0.0616,3.13,-0.682,2.77,1.41,1.4,0.579,1.07,0.803,0.996,0.0724,-0.827,0.663,1.38,0.241,2.44,-0.672,2.07
CCTTACGGGTTACTGACAGGTTATAGCATTTGGA,0.701,2.51,0.282,1.34,-0.567,1.78,0.373,1.24,0.114,0.535,1.04,0.57,-0.172,-0.367,1.21,0.825,0.22,1.51,0.545,0.924
TCTTGTAGATCAAAGGGTAAGAAAGCCGAAGCCT,0.566,0.4,-0.283,0.288,-0.418,2.51,4.4,5.99,5.35,6.1,1.69,1.86,-0.0494,-0.151,-0.138,0.0425,-0.478,0.483,-0.0812,0.507
GGAACGAGGGAATTCGAGTTGATAGCATGGCGAT,-0.4,-0.535,-0.72,-0.978,-1.16,-0.557,0.44,-0.504,-0.356,-0.529,-0.111,-0.244,-0.28,0.0147,-0.611,-0.165,-0.439,-0.36,-0.411,-0.688
CAAACTAGGTCAGGGTCAAAGTCGGTTTGTGCCA,5.97,4.32,1.32,4.16,0.645,6.05,9,7.43,5.39,7.73,8.32,8.36,4.34,3.17,4.2,4.81,1.33,5.35,1.42,4.47
CGAACGAGGCCATGAGTTGATAGCAAATGCCGAT,-0.039,-0.24,-0.636,-0.483,-1.01,0.273,0.728,0.586,-0.00312,0.44,1.62,0.713,-0.17,-0.886,0.125,-0.17,-0.294,0.133,-0.191,0.941
TGGATGAGGTTAAAGATCAGGGAACGTGGCGTCG,3.69,2.74,0.085,2.45,1.54,4.13,3.75,4.84,3.49,4.98,0.289,1.92,1.51,0.255,1.99,2.71,1.07,3.96,0.62,2.37
AGAATGAGGTTAAGAACAGGGAAACAGAATACAT,2.13,1.7,0.291,1.87,0.264,3.18,2.15,2.05,0.811,1.34,2.35,2.23,1.48,0.955,0.811,1.13,0.635,1.61,0.514,1.87
CCTAGCAGTCCAATCTGGGTCACTCAAGGCTTGA,0.349,0.868,-0.0916,0.921,-0.342,2.91,1.73,2.01,-0.0165,1.64,3.55,4.58,-0.524,-0.84,0.738,1.04,-0.0331,1.58,-0.751,1.17
GCTAGCATGCCATTTGGGTCACTCAATGACGGGC,0.122,-0.0732,-0.46,0.0644,-0.628,1.05,0.819,0.752,-0.349,0.397,0.671,1.3,0.0302,-0.739,-0.305,0.247,-0.745,0.851,-0.41,1
TCTAGTTGGTCAAGGAGGTCACACACGACGGGTA,3.04,3.16,1.88,3.23,0.53,3.73,2.59,3.56,3.6,3.39,2.22,3.77,0.973,1.49,2.56,4.22,1.23,4.22,1.46,3.47
CGTTAAAGTTCAACTAAGGTAACGTAAAGCACGC,7.01,6.26,4.48,4.01,1.89,4.8,3.71,4.36,1.66,3.27,0.607,1.7,1.25,1.18,2.84,5.26,3.31,3.9,1.26,5.17
ATATGTAGCTTAGCTGGGGTCATTCAGACTAGGC,3.34,3.44,1.49,4.21,0.639,4.15,1.15,2.3,0.587,1.59,0.33,0.991,0.947,0.695,1.04,5.29,1.48,4.92,0.298,2.4
TAGCCTAGGTCAGATCGGGCCAGTTTACGCTATA,2.08,0.989,-0.49,0.503,-0.465,1.74,0.188,0.541,-0.568,-0.123,0.41,1.12,-0.332,-0.719,0.0651,1.13,-0.787,0.463,-1.05,2.69
AGAACGAGGGGAATGAGTTGATAGCACGGGTGGC,-0.0217,-0.0133,-0.00891,-0.228,0.0514,0.192,0.861,-0.0385,-0.193,-0.152,1.5,0.636,0.108,0.301,0.561,-0.115,0.264,0.125,0.109,0.142
ATCTCTAGGTAAAGAGAGTTCAGTGAATGCAAAT,0.502,4.09,1.76,1.41,0.27,1.34,0.263,0.567,0.0587,0.356,2.17,1.38,0.459,0.197,0.502,3.71,3.18,0.79,0.685,1.16
GCTAGTTGGTCAGTAAAAGGGCACACACCGGTCG,0.16,0.257,0.266,0.266,-0.104,0.841,0.709,1.04,0.0544,0.502,0.062,0.821,0.0138,-0.25,1.05,0.368,0.0129,0.889,0.252,1.72
CCTGCTAGGTCATCGTCAGCTAATCTACAGTATG,3.85,2.89,0.112,1.87,-0.413,3.5,2.06,2.75,0.439,1.47,4.49,3.59,-0.277,-0.677,0.929,1.45,-0.29,2.39,-0.471,4.03
TGAATGAGGTTAAAGATCAGGTAACGTGGCGTCG,3.32,2.73,-0.204,1.82,0.134,4.75,5.6,5.96,4.89,6.01,2.2,3.62,0.604,0.742,0.811,2.19,0.0433,3.18,0.33,2.01
CCGAGTAGGTTATGGTGCATTCAGGCAACGGTGA,0.234,0.34,0.363,0.361,0.234,1.52,2.04,3.55,1.15,3.04,3.71,2.67,0.333,-0.183,1.25,-0.0319,0.413,0.311,0.498,0.711
